# The whole screen tested about 400,000 compounds, of which about 5,500 (1.4%) were called active. Where a call stands in place of a potency, no number is given. Another 9% or so got no clear call; they are omitted. Calls follow the shape of the dose curve; as a rule, active = well fitted cell-killing curve with a large enough effect; inconclusive = small, poorly fitted or top-dose-only effect, or effect the other way; inactive = flat fitted curve, though single readings scatter. For the sample, actives were picked, then their nearest neighbours and some compounds at random.
# Assay: qHTS assay for MDR1-selective chemotherapeutics: Primary screen using the parental adenocarcinoma cell KB-3-1; also: nearly all actives have a fitted effect of over 60% in size
# Settings: KB-3-1 viability, CellTiter-Glo ATP luminescence, 72 h; series mostly up to 46.1 µM
# How it was run: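 72 h, 37 °C compound treatment of KB-3-1 parental cells; CellTiter-Glo added, 10 min, luminescence read. Data corrected against DMSO-only plates and normalized before curve fitting.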
# Potency is read from the fitted curve at half-maximal effect.
row,SMILES,Potency
1,CC(NC(=O)c1ccccc1SCC(=O)N1CCCC1)c1ccccc1 (centres undefined),inactive
2,COc1cccc(CNC(=O)C(=O)NCC(c2cccs2)S(=O)(=O)c2ccccc2)c1 (centres undefined),inactive
3,O=C(c1cc(Cl)cc(Cl)c1)N1CCC(=O)N(C(COCc2ccccc2)Cc2ccccc2)CC1 (centres undefined),inactive
4,COc1ccc2c(C)c(CCC(=O)NCc3ccc(OC)c(OC)c3)c(=O)oc2c1,inactive
5,Cn1c(=O)c2c(ncn2CC(=O)Nc2cccc(C(F)(F)F)c2)n(C)c1=O,inactive
6,Clc1cccc[n+]1CCCC[n+]1ccccc1Cl,inactive
7,CCC(C)(C)c1ccc(OCC(=O)N(C)C)c(C(C)(C)CC)c1,16.4 µM (active)
8,O=C(Nc1cc(-c2nc3ccccc3o2)ccc1Cl)c1cc([N+](=O)[O-])ccc1N1CCOCC1,inactive
9,O=C(Nc1ccc2nc(SCCOc3ccccc3)sc2c1)c1ccco1,inactive
10,Cc1ccc(CCC(=O)Nc2ncc(Cc3cc(Cl)ccc3Cl)s2)o1,1.16 µM (active)
11,Cn1c(=O)c2c(nc(SCC(=O)Nc3ccc(F)cc3)n2Cc2ccc(Cl)cc2)n(C)c1=O,inactive
12,Cc1cc(C)c(NC(=O)c2cc3sc(Cl)cc3n2C)c(C)c1,inactive
13,COc1ccc(Nc2ncc(C(=O)N3CCN(c4ccccc4OC)CC3)c3ccccc23)cc1,inactive
14,COc1ccc(NC(=O)C(c2ccccc2)N2Cc3ccccc3C2=O)cc1 (centres undefined),inactive
15,CSc1nc(N(C)NC(=O)c2cccc(C)c2)c2ccccc2n1,0.184 µM (active)
16,O=C(c1ccc(C(F)(F)F)cc1)N1CCC(=O)N([C@H](COCc2ccccc2)Cc2ccccc2)CC1,inactive
17,CCC(Oc1ccccc1)C(=O)OCC(=O)Nc1c(C)nn(-c2ccccc2)c1C (centres undefined),inactive
18,COc1ccc(C(C#N)=C2C=CC(=NO)c3ccccc32)cc1,0.82 µM (active)
19,CCOCCCNC(=O)c1cn(CC)c2ccc(S(=O)(=O)N3CCc4ccccc4C3)cc2c1=O,inactive
20,O=C1CCCc2c1[nH]c1ccc(Br)cc21,0.651 µM (active)
21,CCOc1ccc(Br)cc1S(=O)(=O)N1CCC(C(=O)O)CC1,inactive
22,CCc1cccc(C)c1NS(=O)(=O)c1cc(Br)cnc1N,inactive

row,SMILES,Potency
1,COc1ccccc1Nc1nc(N)nc(N)c1S(=O)(=O)c1ccccc1,inactive
2,CN(C(=N)N)c1ccc(/C=C2\C=Cc3ccccc32)cc1,inactive
3,O=C(Cn1c(=O)n(Cc2ccco2)c(=O)c2ccccc21)NCC1CCCO1 (centres undefined),inactive
4,Cc1ccc2cccc(NC(=O)C(C)Oc3ccc(C)c(C)c3)c2n1 (centres undefined),inactive
5,O=[N+]([O-])c1c(NCCO)cc(Sc2nc3ccccc3s2)c2nonc12,inactive
6,COc1ccc(CCNC(=O)COC(=O)c2cc(=O)c3ccccc3o2)cc1,inactive
7,CCc1ccc(OCCCn2c(CCCNC(=O)C3CCCCC3)nc3ccccc32)cc1,inactive
8,COc1ccc(-c2nc3ccccc3o2)cc1NC(=O)c1cc([N+](=O)[O-])ccc1N1CCOCC1,inactive
9,CS(=O)c1ccc(/C=C2\C=Cc3ccccc32)cc1 (centres undefined),inactive
10,Cc1ccc(-c2cc(=O)c3ccc(F)cc3[nH]2)cc1,inactive
11,Cc1cccc(-c2nnc(SCC(=O)N3CCCc4ccccc43)o2)c1,inactive
12,Cc1ccc(CNS(=O)(=O)c2ccc(C(=O)N(C)C)s2)cc1,inactive
13,CCn1c(=O)c2ccccc2n(CC(=O)N2CCCc3ccccc32)c1=O,inactive
14,N#CC1=C(SCc2ccccc2)NC(=O)C(C#N)C12CCCC2 (centres undefined),11.6 µM (active)
15,c1ccc(-c2cc(N3CCCCC3)c3ccccc3n2)cc1,inactive
16,O=C(NC1=CC(=O)c2ccccc2C1=O)c1ccccc1,16.4 µM (active)
17,C/C(=N/Nc1ccc(Cl)cc1)c1cnnc(-c2ccccc2)n1,inactive
18,C=CCn1c(SCc2c(C)noc2C)nc2sc3c(c2c1=O)CCC(C)C3 (centres undefined),4.11 µM (active)
19,Cc1cccc2c(=O)cc(CSc3ccccc3NC(=O)C(C)C)[nH]c12,inactive
20,O=C(Nc1ncc([N+](=O)[O-])s1)C1COc2ccccc2O1 (centres undefined),16.4 µM (active)
21,COCCNc1ncnc2c1ncn2[C@H]1CN(Cc2ccc(OC)cc2)C[C@@H](CO)O1,inactive
22,COc1cc(OC)cc(C(=O)N[C@H](C(=O)Nc2nc3ccccc3[nH]2)C(C)C)c1,1.64 µM (active)

row,SMILES,Potency
1,COc1ccc(CNc2nc(-c3ccc(Cl)cc3)nn2C(=O)c2ccccc2)cc1,inactive
2,Cc1cccc(-c2ncc(CN3CCC(CO)(CCCc4ccccc4)CC3)cn2)c1,inactive
3,COc1ccccc1N1CCN(C(=O)c2ccc(NC3=NC4CS(=O)(=O)CC4S3)cc2)CC1 (centres undefined),inactive
4,CC1(C)CC(N2CCN(C(c3ccccc3)c3ccccc3)CC2)=CC(=[N+]2CCCCC2)C1,0.517 µM (active)
5,Cc1[nH]n(-c2cccc(Cl)c2)c(=O)c1/C=N/n1c(C)nc2ccccc2c1=O,10.3 µM (active)
6,COc1ccc(Cl)cc1NC(=O)CSc1nc2ccccc2c2nc(-c3ccccc3)nn12,inactive
7,Cn1c2ccccc2c(=O)c2c(=O)n(Cc3ccco3)c(COc3ccccc3)nc21,7.31 µM (active)
8,CCOC(=O)c1cc2occc2n1CC(=O)N1CCN(C(=O)c2ccco2)CC1,inactive
9,O=C(CCn1c(=O)c2ccccc2n(Cc2ccc(Cl)cc2)c1=O)NCc1ccc2c(c1)OCO2,inactive
10,Cc1oc2ncnc(N3CCCCC3)c2c1C(=O)N1CCN(c2cccc(Cl)c2)CC1,inactive
11,Fc1ccccc1Cc1ccc(Cl)nn1,inactive
12,Cc1cc2n(n1)C(c1cc(C(C)(C)C)c(O)cc1O)Nc1ccccc1-2 (centres undefined),inactive
13,CCc1ccc(CCC(=O)Nc2ccc(S(N)(=O)=O)cc2)o1,inactive
14,N#C/C=C/N1CCN(Cc2ccc3c(c2)OCO3)CC1,inactive
15,CSc1oc(-c2cccs2)nc1S(=O)(=O)c1ccc(Br)cc1,inactive
16,Cc1cc(C(=O)CSc2nc(N)cc(=O)[nH]2)c(C)n1CCc1ccc(Cl)cc1,inactive
17,CC(C)(C)NCc1cc(Br)ccc1OC1CCCC1,inactive
18,CC(=O)Nc1ccc(NC(=O)c2cc3sccc3n2Cc2ccc(F)cc2)cc1,inactive
19,CC(=O)N1CCc2cc(S(=O)(=O)NC(Cc3ccccc3)C(=O)NCc3ccc(C)cc3)ccc21 (centres undefined),inactive
20,CCn1c(C(O)c2cc(OC)ccc2OC)nc2ccccc21 (centres undefined),inactive
